# Laboratory results: PubChem BioAssay AID624141 (Broad Institute, 2012)
# The whole screen tested about 17,000 compounds, of which about 260 (1.5%) were called active.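 The calls were made as follows: active = spot fluorescence over background with P-value below 7% in all four replicate spots, showing protein binding; inactive = the rest.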 Only a selection was taken, and actives are over-represented in it overall.
# Target: Myc proto-oncogene protein (Homo sapiens) (UniProt P01106)
# Assay: binders of human c-Myc, primary screen, biochemical, small molecule microarray, anti-His fluorescence (AID 624141)
# Conditions: His-c-Myc binding
# Chain of Myc proto-oncogene protein (Homo sapiens) (P01106 whole entry, looked up): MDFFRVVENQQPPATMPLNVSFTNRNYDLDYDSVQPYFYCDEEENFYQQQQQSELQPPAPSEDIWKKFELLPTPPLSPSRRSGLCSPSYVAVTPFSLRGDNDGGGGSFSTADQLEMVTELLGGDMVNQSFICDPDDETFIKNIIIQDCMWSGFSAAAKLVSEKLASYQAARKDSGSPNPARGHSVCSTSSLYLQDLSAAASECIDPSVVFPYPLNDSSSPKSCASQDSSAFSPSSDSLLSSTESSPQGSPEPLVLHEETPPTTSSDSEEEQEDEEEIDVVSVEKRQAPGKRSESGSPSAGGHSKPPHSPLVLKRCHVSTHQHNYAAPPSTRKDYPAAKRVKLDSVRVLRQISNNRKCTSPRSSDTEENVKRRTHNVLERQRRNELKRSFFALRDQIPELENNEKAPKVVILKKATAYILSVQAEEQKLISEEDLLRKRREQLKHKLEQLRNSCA
row,Structure (SMILES),outcome
1,C=C(C(=O)O)C1CCC2(C)CCC(=O)C(C)=C2C1 (configuration not stated),inactive
2,C[C@@H]1CCCCO[C@H](CN(C)C(=O)Nc2ccccc2)[C@H](C)CN([C@H](C)CO)C(=O)c2cc(NC(=O)Nc3ccccc3)ccc2O1,inactive
3,CN1CCN(C(=O)C2=C[C@@H](c3ccc(Br)cc3)C[C@@H](OCCCCO)O2)CC1,inactive
4,COc1cc(CN2CCN(CCO)CC2)c([N+](=O)[O-])cc1OC,inactive
5,C[C@H](CO)N1C[C@H](C)[C@H](CN(C)Cc2ccc(C(F)(F)F)cc2)Oc2c(NC(=O)C3CCOCC3)cccc2C1=O,inactive
6,CC(C)NC(=O)N(C)C[C@H]1OCCCC[C@@H](C)Oc2ccc(NC(=O)Nc3cccc4ccccc34)cc2C(=O)N([C@H](C)CO)C[C@@H]1C,inactive
7,C[C@@H]1CN([C@H](C)CO)C(=O)Cc2cc(NC(=O)CCN3CCOCC3)ccc2O[C@H]1CN(C)C,inactive
8,C[C@@H]1CCCCO[C@H](CN(C)C(=O)Cc2ccccc2)[C@H](C)CN([C@H](C)CO)C(=O)c2cc(NS(=O)(=O)c3cn(C)cn3)ccc2O1,inactive
9,C[C@@H]1CN([C@H](C)CO)C(=O)c2cc(N(C)C)ccc2O[C@@H]1CN(C)S(=O)(=O)c1cn(C)cn1,inactive
10,C[C@H](CO)N1C[C@H](C)[C@H](CN(C)S(=O)(=O)c2cn(C)cn2)Oc2ccc(N(C)C)cc2C1=O,inactive
11,Cc1noc(C)c1S(=O)(=O)Nc1cccc2c1O[C@@H](CN(C)S(=O)(=O)c1cn(C)cn1)[C@@H](C)CN([C@H](C)CO)C2=O,inactive
12,COc1ccc(C#Cc2ccc3c(c2)[C@]2(C(=O)N3)[C@H](C(=O)N3CCc4cc(OC)c(OC)cc4C3)[C@H]3C(=O)O[C@H](c4ccccc4)[C@H](c4ccccc4)N3[C@@H]2c2ccc(O)cc2)cc1,inactive
13,C[C@@H]1CN([C@@H](C)CO)C(=O)c2cc(NS(C)(=O)=O)ccc2O[C@H]1CN(C)C(=O)Nc1ccc(F)cc1,inactive
14,COc1cc(O)c2c(=O)c(O[C@@H]3O[C@@H](CO)[C@H](O)[C@H]3O[C@@H]3O[C@@H](C)[C@H](O)[C@@H](O)[C@H]3O)c(-c3ccc(O)cc3)oc2c1,inactive
15,O=C(O)c1cccc(S(=O)(=O)Nc2ccc(O)cc2Sc2nc3ccccc3s2)c1,inactive
16,Cc1c(NC(=O)/C(C#N)=C/c2ccccc2Cl)c(=O)n(-c2ccccc2)n1C,inactive
17,NC(=O)C1=C[C@H](c2csc3ccccc23)C[C@H](OCc2ccc(CO)cc2)O1,inactive
18,Cc1noc(C)c1NC(=O)Nc1cccc2c1O[C@@H](CN(C)Cc1ccc3c(c1)OCO3)[C@@H](C)CN([C@@H](C)CO)C2=O,inactive
19,C[C@@H]1CN([C@@H](C)CO)C(=O)CCCn2cc(nn2)CO[C@H]1CN(C)C(=O)Nc1ccc(N2CCCCC2)cc1,inactive
20,COC(=O)C1=CO[C@@H](O[C@@H]2O[C@H](CO)[C@@H](O)[C@H](O)[C@H]2O)[C@@H]2[C@@H](C)[C@@H](OC(=O)C3=CO[C@@H](O[C@@H]4O[C@H](CO)[C@@H](O)[C@H](O)[C@H]4O)[C@@H]4[C@@H](C)[C@@H](OC(C)=O)C[C@H]34)C[C@H]12,inactive
21,CN(C)CC/C=C1\c2ccccc2CSc2ccccc21,inactive
22,C[C@@H]1CCCCO[C@H](CN(C)C(=O)CCC(F)(F)F)[C@@H](C)CN([C@@H](C)CO)C(=O)c2cc(NC(=O)c3ccncc3)ccc2O1,inactive
23,C[C@@H]1CN([C@H](C)CO)C(=O)Cc2cc(NC(=O)C3CC3)ccc2O[C@H]1CN(C)Cc1ccc2c(c1)OCO2,inactive
24,CN(C)c1nc(N)nc(CSc2ccccn2)n1,inactive
25,C[C@@H]1CCCCO[C@H](CN(C)C(=O)C2CCCCC2)[C@@H](C)CN([C@@H](C)CO)C(=O)c2cc(NC(=O)Nc3ccccc3)ccc2O1,active
26,C/C=C(\C)C(=O)O[C@H]1C=CC(=O)O[C@H]1/C=C/[C@H](O)[C@H](C)O,inactive
27,CN(C)c1ccc(NC(=O)CSc2nc3c(c(C(F)(F)F)c2C#N)CCCCCC3)cc1,inactive
